± gives the standard deviation.

This assay has as its system OVCAR-3-derived ovarian cancer stem-like cells (spheroids). The experiment in a line: cell growth relative to untreated control; higher = more growth (less inhibition). As to conditions: 2.29 µM; 96 h. In short, it runs like this:
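Percent growth was calculated against untreated wells once blanks were subtracted and Grubbs outliers removed. The cells were OVCAR-3 spheroid-derived stem-like cells, trypsinized and plated at 50,000 cells/mL in stem cell medium on ultra-low attachment 96-well plates for a 24 h preincubation. They were then exposed to compounds at 2.29 uM for 96 h at 37°C, 5% CO2, in 4 replicate wells, and viability was measured by TOX8 resazurin fluorescence (ex 560/em 590 nm) after 4 h.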
`BrC(/C=N/Nc1nnc(-c2ccccc2)c(-c2ccccc2)n1)C(Br)c1ccccc1` (centres undefined) showed a cell growth of 93.9 ± 17%.
The value for `COc1ccc2cccc(C(=N)c3ccc(C)c4c3CCC4)c2c1` was 95.3 ± 25%.
Next, `O=C1Nc2ccc(Br)cc2/C1=C\C(=O)c1ccccc1`: 96.9 ± 11%; `Nc1ccccc1N`: 88.4 ± 25%; `Cc1c2oc3c(C)ccc(C(=O)N[C@@H]4C(=O)N[C@H](C(C)C)C(=O)N5CCC[C@H]5C(=O)N(C)CC(=O)N(C)[C@@H](C(C)C)C(=O)O[C@@H]4C)c3nc-2c(C(=O)N[C@@H]2C(=O)N[C@H](C(C)C)C(=O)N3CCC[C@H]3C(=O)N(C)CC(=O)N(C)[C@@H](C(C)C)C(=O)O[C@@H]2C)c(N)c1=O`: 8.44 ± 3.9%.
The value for `COC(=O)C1(C)CCCC2(C)c3cc(OC)ccc3C(=O)C(Br)C12` (centres undefined) was 89.4 ± 39%; that for `COc1cc(OC)c(OC)cc1/C=C/c1ccnc2ccccc12` was 75.8 ± 10%; that for `Cc1ccc(C)c(NC(=O)C(=O)C(C(=O)c2ccc3ccccc3c2)C2OC(=O)c3ccccc32)c1` (centres undefined) was 121 ± 78%.
In turn, `COC(=O)NC1C(C)OC(OC2C/C=C(/C)C3C=CC4C(OC5CC(OC6CCC(OC7CC(O)C(OC8CCC(O)C(C)O8)C(C)O7)C(C)O6)C(OC(C)=O)C(C)O5)C(C)CC(C)C4C3(C)/C(O)=C3/C(=O)OC4(CC(C=O)=CC(O)C4/C=C\2C)C3=O)CC1(C)[N+](=O)[O-]` (centres undefined) displayed a cell growth of 61.9 ± 10%.
In turn, `Cc1nc(Nc2ccc(Cl)c(Cl)c2)sc1C(/C=C/c1ccc2c(c1)OCO2)=N/Nc1ccc([N+](=O)[O-])cc1[N+](=O)[O-]` came in with a cell growth of 101 ± 15%.
The value for `COc1nc(N)nc2nc[nH]c12` was 91.9 ± 17%.
Consider `COc1ccc(C2c3cc4c(c(OC)c3CC3OCC(=O)C32)OCO4)cc1OC` (centres undefined), for which the cell growth was 41.3 ± 11%.
Next, `COc1ccc(OC)c(-c2cc(=O)c3c(OC)c(OC)c(OC)c(OC)c3o2)c1`: 128 ± 50%; `O=C1C(=O)c2ccccc2C(O)=C1CC=C(Cl)Cl`: 92.3 ± 30%.
Next, `Nc1ccn([C@@H]2C=C(CO)[C@@H](O)[C@H]2O)c(=O)n1`: 44.8 ± 5.1%; `C=C1CC[C@@H]2[C@](C)(CO)[C@H](O)CC[C@@]2(C)[C@@H]1C/C=C1/C(=O)OC[C@H]1O`: 119 ± 38%; `CC[C@@]1(O)C[C@H](O[C@H]2C[C@H](N(C)C)[C@H](O[C@H]3C[C@H](O)[C@H](O[C@H]4C[C@H](O)[C@H](O)[C@H](C)O4)[C@H](C)O3)[C@H](C)O2)c2c(cc3c(c2O)C(=O)c2c(O)ccc(O)c2C3=O)[C@H]1C(=O)OC`: 78.9 ± 26%.
Next, `NC1(CCNC(=O)c2ccccc2)CCN(C(=O)c2ccccc2)CC1`: 118 ± 19%; `CC(C)(C)c1ccc(OC2CCO2)cc1` (centres undefined): 89.3 ± 19%; `COc1ccc2c(NCCCCCCNc3c4ccccc4nc4cc(OC)ccc34)c3ccccc3nc2c1`: 13.9 ± 5.5%.
Turning to `CN(C)[C@H]1CCC2[C@@H]3CCC4C[C@@H](NC(=O)NC(Cc5ccccc5)c5nccs5)CC[C@]4(C)C3CC[C@@]21C` (some centres undefined), the cell growth came to 76.9 ± 20%.
Next, `CCOC(=O)/C=C/c1c(C)[nH]c(=O)[nH]c1=O`: 91.2 ± 25%; `COc1ccc(-c2csc(=[N+]3CCCCC3)s2)cc1`: 80 ± 11%.
The value for `CCCCCCCCCCNCCSSCc1ccc(Cl)cc1` was 126 ± 23%.

Source of the values: the supplement of paper PMC3484114.
